Assay [1] in a line: Confirmation and Secondary Assay for Modulators of Hemoglobin Beta Chain Splicing at IVS2 654 locus (AID 910).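 Further: HeLa cells stably carrying EGFP split by mutant beta-globin IVS2-654 intron.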 The method, boiled down: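 HeLa cells stably expressing EGFP interrupted by β-globin IVS2-654 intron, seeded overnight in Opti-MEM/2% FCS, then treated 2 days at 37 °C. Restored splicing read as total peak GFP intensity per well by laser scanning cytometry (488 nm excitation, 500–520 nm emission); 500 nM antisense PNA as control.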

Assay [2] is described as follows: Cell Viability - LYMP2-001 (AID 921). Further: nearly all actives have a fitted effect of over 70% in size. Further: potency means the concentration at half of the fitted maximal effect. The method, boiled down: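 Cellular ATP loss read by luciferase luminescence after 24 h compound exposure at 37 C in complete medium. LYMP2-001 lymphoblastoid cells, 2500/well; qHTS concentration-response data fitted with Hill equation for AC50.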
A short description of assay [3]: Confirmation and Secondary Assay for Modulators of Hemoglobin Beta Chain Splicing at IVS2 705 locus (AID 930).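 Further: HeLa cells stably expressing the EGFP-705 splicing reporter; GFP fluorescence per well restored by corrected splicing of the IVS2-705 intron in EGFP; series mostly up to about 46 µM.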 The gist of the method: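 HeLa cells stably carrying EGFP interrupted by mutant beta-globin intron 2 (IVS2-705) treated 2 days at 37C with compound; 500 nM antisense PNA as control. Correct splicing read as total peak GFP intensity per well by laser-scanning cytometry.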

Assay [4] concerns the target Cytochrome P450 2C19 (Homo sapiens) (UniProt P33261). Briefly: qHTS Assay for Inhibitors and Substrates of Cytochrome P450 2C19 (AID 899). Further: nearly all actives have a fitted effect of over 60% in size. The method, boiled down:
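5 nM human CYP2C19 with 10uM Luciferin-H EGE (at KM) in 50mM KPO4, compound preincubated 10 min at 37C, then NADPH regeneration for 60 min at 37C. Luciferin read by luminescence after detection reagent; normalized to 57uM ketoconazole as full inhibition.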
(In general: Quantitative high-throughput screening tests each substance at several concentrations.)

Assay [5] is described as follows: qHTS Assay for Identification of Small Molecule Agonists for Thrombopoietin (TPO) Signaling Pathway (AID 917). The gist of the method:
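Luciferase reporter (Glycoprotein IIb promoter) in IL-3-deprived Ba/F3 cells carrying human TPO receptor; compounds co-added with 26 pM TPO, incubated 24 h, 37 C. Steadylite luminescence measured after 10 min.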

In assay [6] the target is Muscarinic acetylcholine receptor M1 (Rattus norvegicus) (UniProt P08482). As to the kind of experiment: qHTS Assay for Antagonists of Acetylcholine Muscarinic M1 Receptor: Measurement of IP-One Response (AID 944). Further: nearly all actives have a fitted effect of over 75% in size. Further: potency means the concentration at half of the fitted maximal effect. The method, boiled down: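 Antagonist mode with rat M1 receptor transfected into CHO cells. Compound is added first for 10 min, carbachol at its EC80 follows for 30 min, and lysis reagents then allow TR-FRET detection of accumulated IP1.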
Chain of Muscarinic acetylcholine receptor M1 (Rattus norvegicus) (P08482 whole entry, looked up): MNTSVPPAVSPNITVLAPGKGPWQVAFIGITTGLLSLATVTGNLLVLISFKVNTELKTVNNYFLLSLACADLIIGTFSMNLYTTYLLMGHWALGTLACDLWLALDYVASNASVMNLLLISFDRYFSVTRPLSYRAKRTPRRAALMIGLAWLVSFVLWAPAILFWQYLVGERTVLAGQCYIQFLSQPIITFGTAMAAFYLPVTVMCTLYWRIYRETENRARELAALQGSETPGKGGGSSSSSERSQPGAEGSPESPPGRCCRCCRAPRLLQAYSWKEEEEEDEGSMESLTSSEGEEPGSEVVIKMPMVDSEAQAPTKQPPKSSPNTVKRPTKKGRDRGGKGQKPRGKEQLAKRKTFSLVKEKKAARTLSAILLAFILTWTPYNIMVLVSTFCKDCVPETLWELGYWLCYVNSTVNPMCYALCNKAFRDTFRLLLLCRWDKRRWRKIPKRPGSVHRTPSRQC

The target in assay [7] is Pyruvate kinase (Leishmania mexicana) (UniProt Q27686). Briefly: qHTS Validation Assay for Inhibitors of Leishmania Mexicana Pyruvate Kinase (AID 945). The gist of the method: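 Eight-point qHTS titrations in triplicate, data normalized to DMSO neutral control. Reaction: 0.2 nM LmPYK E451W mutant, 0.5 mM PEP, 0.1 mM ADP, 7 mM MgCl2, pH 7.2, one hour at room temperature; luminescent ATP detection.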
Chain of Pyruvate kinase (Leishmania mexicana) (Q27686 2-499 E452W): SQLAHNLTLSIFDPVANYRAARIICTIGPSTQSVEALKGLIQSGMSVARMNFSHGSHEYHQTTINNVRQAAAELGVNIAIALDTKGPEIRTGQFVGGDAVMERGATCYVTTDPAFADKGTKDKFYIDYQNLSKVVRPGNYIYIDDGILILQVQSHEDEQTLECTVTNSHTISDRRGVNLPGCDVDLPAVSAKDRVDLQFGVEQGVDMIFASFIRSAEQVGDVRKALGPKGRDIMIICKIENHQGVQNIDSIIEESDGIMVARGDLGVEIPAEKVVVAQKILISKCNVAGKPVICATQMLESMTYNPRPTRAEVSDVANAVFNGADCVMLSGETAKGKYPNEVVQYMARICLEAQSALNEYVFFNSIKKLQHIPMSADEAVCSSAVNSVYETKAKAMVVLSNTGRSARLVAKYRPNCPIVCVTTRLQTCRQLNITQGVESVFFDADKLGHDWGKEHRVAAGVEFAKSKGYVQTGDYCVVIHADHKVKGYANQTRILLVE

Assay [8] concerns the target Muscarinic acetylcholine receptor M1 (Rattus norvegicus) (UniProt P08482). As to the kind of experiment: qHTS Assay for Antagonists of Acetylcholine Muscarinic M1 Receptor: Kinetic Measurement of Intracellular Calcium Response (AID 943). Further: nearly all actives have a fitted effect of over 75% in size. Further: potency means the concentration at half of the fitted maximal effect. The gist of the method: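 Antagonism is measured as inhibition of the carbachol-evoked calcium rise in CHO cells transfected with rat M1. Cells are dye-loaded, exposed to compound for 10 min, then stimulated with 100 nM carbachol (EC80).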

Assay [9] is described as follows: qHTS Assay for Identification of Small Molecule Agonists for Hypoxia Response Element Signaling Pathway (AID 914; active means well fitted activation curve with a large enough effect in the signal ratio, with a control signal flat, not every such curve was filed as active; the % refers to the signal ratio). To be noted: ME-180 (cervical carcinoma) HRE-bla reporter, beta-lactamase ratio, CoCl2, 17 h; stronger effect = higher value. The gist of the method: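 HRE-bla ME-180 cells with beta-lactamase reporter under hypoxia response element, compounds with EC50 CoCl2 for 17 hours at 37 C. CCF4 substrate, 460nm/530nm emission ratio gave %Activity; AC50 from titration series.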

Assay [10] in a line: qHTS Assay for Identification of Small Molecule Antagonists for Thrombopoietin (TPO) Signaling Pathway (AID 918). Further: potency means the concentration at half of the fitted maximal effect; nearly all actives have a fitted effect of over 60% in size. The following applies: TPO-dependent cell signaling reporter, antagonist mode. The gist of the method:
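Inhibitors of TPO signaling are sought by stimulating IL-3-starved murine Ba/F3 cells (human TPO receptor, Glycoprotein IIb-driven luciferase) with TPO at its EC50 of 26 pM alongside compound. After 24 hrs at 37 C, reporter luminescence is measured.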

A number with no mark means an inactive call. Inconclusive results are not listed. Entries that show only a call come without a potency. Calls of active or inactive are those of the source. Unless noted, the call rests on the fitted dose curve; in most records, active means well fitted curve in the direction sought with a large enough effect; inconclusive means small, poorly fitted or top-dose-only effect, or another doubt; inactive means no such curve, though single readings can be large; an effect the other way counts as inactive or inconclusive.

Chain of Cytochrome P450 2C19 (Homo sapiens) (P33261 whole entry, looked up): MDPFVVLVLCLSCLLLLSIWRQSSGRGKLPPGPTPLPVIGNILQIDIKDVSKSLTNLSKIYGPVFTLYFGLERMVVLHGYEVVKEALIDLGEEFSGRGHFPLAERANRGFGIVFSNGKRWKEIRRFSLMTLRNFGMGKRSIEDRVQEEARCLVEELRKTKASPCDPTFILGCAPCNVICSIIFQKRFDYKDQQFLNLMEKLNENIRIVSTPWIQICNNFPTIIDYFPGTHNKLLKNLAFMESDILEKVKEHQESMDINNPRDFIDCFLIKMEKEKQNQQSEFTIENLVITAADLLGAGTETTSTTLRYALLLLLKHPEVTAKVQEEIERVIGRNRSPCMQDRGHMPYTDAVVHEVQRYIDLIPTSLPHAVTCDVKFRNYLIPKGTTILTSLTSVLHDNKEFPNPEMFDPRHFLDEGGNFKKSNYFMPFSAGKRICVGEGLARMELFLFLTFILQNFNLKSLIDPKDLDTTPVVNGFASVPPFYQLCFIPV

In the case of `CC(=O)[O][Hg][c]1ccccc1`, in assay [1], the Potency entry is “inactive”. Also, the Potency in assay [2] is 0.501 µM (active). In [3], the outcome was inactive.
On to `Cc1cc(O)ccc1Cl`, for which the Potency result in assay [1] and in assay [2] was “inactive” in each case. Moreover, the compound was called inactive in assay [3].
`CCCN1CCO[C@@H]2c3cc(O)ccc3OC[C@H]21`: the Potency entry in assay [4] and in assay [6] was “inactive” each time. Besides, the compound was called inactive in assay [5] and in [7].
As to `CC(=O)NCCc1c[nH]c2ccccc12`, the Potency entry in assay [4], in assay [8] and in assay [6] was “inactive” each time. Besides, the call in assay [5] and in assay [7] was inactive.
With `NC(=NCCC[C@H](N)C(=O)O)N[N+](=O)[O-]`, the result in assay [5] and in assay [7] was inactive. Further, the Potency result in assay [8] and in assay [6] was “inactive” throughout.
On to `NCCc1c[nH]c2ccccc12`, for which the Potency entry in assay [1], in assay [8] and in assay [6] was “inactive” each time. The activation in assay [9] is -27.7%. Further, the compound was classed as inactive in assay [5], in assay [3] and in [7].
Consider `O=C(O)COc1ccccc1`, for which, in [2], the Potency result is “inactive”.
The same measure, in the same setting: the same measure for `c1cc2ccc3cccc4ccc(c1)c2c34`: “inactive”.
As for `O=[N+]([O-])c1cc([N+](=O)[O-])c2ccccc2c1`, in [2], the Potency entry is “inactive”.
Take `CC(C)(O)C(=O)Nc1ccc([N+](=O)[O-])c(C(F)(F)F)c1`: the Potency entry in assay [2] is “inactive”.
Regarding `c1ccc2sc(C3(N4CCCCC4)CCCCC3)cc2c1`, in assay [6], the Potency result is “inactive”. The compound was classed as inactive in assay [7].
Take `CCOCCOC(C)=O`: in assay [2], the Potency entry was “inactive”.
`CN(C)NC(=O)CCC(=O)O`: the Potency result in [2] is “inactive”.
Same read-out and setting: the same measure for `Nc1ccc([N+](=O)[O-])cc1`: “inactive”.
Take `c1ccc(CCCN2CCN(CCOC(c3ccccc3)c3ccccc3)CC2)cc1`: the Potency in assay [8] was 0.891 µM (active); in [6] it was 8.91 µM (active). The compound was called inactive in assay [7].
With `S=C(NC1CCCCC1)N1CCC(c2cnc[nH]2)CC1`, the compound was called inactive in assay [7].
With `Nc1ccc(Sc2ccc(N)cc2)cc1`, the Potency entry in [2] was “inactive”.
For `C1CCC(NC2CCCCC2)CC1`, in [2], the Potency entry was “inactive”.
In the case of `O=[N+]([O-])c1c(Cl)c(Cl)cc(Cl)c1Cl`, the Potency entry in assay [2] was “inactive”.
Turning to `CN[C@@H]1C[C@@H](c2ccc(Cl)c(Cl)c2)c2ccccc21`, the Potency in [10] was 12.6 µM (active); in assay [8] it was 2.24 µM (active). The Potency result in assay [6] is “inactive”. Moreover, the compound was classed as inactive in assay [7].
As to `C=CC(=O)NCNC(=O)C=C`, the Potency result in assay [2] was “inactive”.
As to `C#CCOC(=O)C1=CCCN(C)C1`, the Potency result in assay [8] and in assay [6] was “inactive” throughout. The result in [7] was inactive.
Regarding `CNCCc1ccc(O)c(O)c1`, the Potency entry in assay [8] and in [6] was “inactive” throughout. Further, the compound was classed as inactive in assay [7].
As to `CCCCOC(=O)c1ccccc1C(=O)OCc1ccccc1`, in assay [2], the Potency result is “inactive”.
Regarding `CCCCCCCCc1ccc(O)cc1`, in [2], the Potency entry was “inactive”.
Take `CCCN1CCC[C@H](c2cccc(O)c2)C1`: the call in [5] and in [7] was inactive. Also, in assay [6], the Potency result is “inactive”.
`Cc1c(C(=O)c2cccc3ccccc23)c2cccc3c2n1[C@H](CN1CCOCC1)CO3`: the Potency in assay [10] was 12.6 µM (active). For the same compound, the call in assay [7] was inactive.
As for `O=C(O)C(Cl)Cl`, in assay [2], the Potency entry was “inactive”.
On the same count and under the same terms, the value for `O=S(=O)(c1ccc(Cl)cc1)c1ccc(Cl)cc1` was “inactive”; that for `CCOP(=O)(NC(C)C)Oc1ccc(SC)c(C)c1` (stereo not given) was “inactive”.
In the case of `Clc1cnc(Oc2ccc(Oc3ncc(Cl)cc3Cl)cc2)c(Cl)c1`, the result in assay [5] and in [7] was inactive. In addition, the Potency result in assay [6] was “inactive”.
For the compound `O=[N+]([O-])c1c2ccccc2cc2ccccc12`, the Potency result in assay [2] is “inactive”.
Take `C[C@]12N[C@H](Cc3ccccc31)c1ccccc12`: the call in [5] and in assay [7] was inactive.
Regarding `OCCCBr`, the Potency result in assay [2] is “inactive”.
Turning to `CNCCc1c[nH]c2ccc(O)cc12`, the compound was classed as inactive in assay [5] and in assay [7]. In addition, the Potency result in assay [8] and in assay [6] was “inactive” each time.
On to `Nc1ccc(Cl)cc1`, for which the Potency result in assay [2] was “inactive”.
As to `COc1ccc2c(c[n+](C)c3c4cc5c(cc4ccc23)OCO5)c1OC`, the Potency in assay [10] was 2 µM (active); in [6], 35.5 µM (active). For the same compound, the Potency result in assay [8] was “inactive”. Further, the result in [7] was inactive.
Take `CCCCC(CC)COC(=O)c1ccccc1C(=O)OCC(CC)CCCC` (stereo not given): the Potency entry in [2] is “inactive”.
